# From PubChem BioAssay
# Shown are actives, neighbours in structure and some others; about 7% of the full set was active somewhere.
# D3 ag = agonists of human D3 dopamine receptor; max activation, %; 0.58% of 410,000 active; AID 652048; D3R DiscoveRx beta-arrestin cells, luminescence, 90 min; in the data active means max activation above about 30%; further: 0% is about no effect
# Target sequence (P35462 whole entry, looked up): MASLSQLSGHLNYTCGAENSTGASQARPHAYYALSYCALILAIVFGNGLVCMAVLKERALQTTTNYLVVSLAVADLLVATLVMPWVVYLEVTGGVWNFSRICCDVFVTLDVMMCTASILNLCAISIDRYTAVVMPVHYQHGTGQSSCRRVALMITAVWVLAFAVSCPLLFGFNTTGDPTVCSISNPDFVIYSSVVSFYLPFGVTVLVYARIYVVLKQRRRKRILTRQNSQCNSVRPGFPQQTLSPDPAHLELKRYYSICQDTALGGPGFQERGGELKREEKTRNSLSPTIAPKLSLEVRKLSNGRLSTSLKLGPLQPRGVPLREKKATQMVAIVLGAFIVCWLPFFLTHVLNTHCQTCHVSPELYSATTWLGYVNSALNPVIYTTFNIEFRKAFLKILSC
#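 Cells at 1500/well, incubated overnight, then treated with pinned compounds (dopamine as control) for 90 min at 37 degrees C. DiscoveRx reagent added for 30 - 60 minutes at room temperature; luminescence read.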
# ATXN2 expr inh = ATXN2 expression inhibition; HEK-293 ATXN2-luciferase reporter, luminescence, 24 h; Potency, µM (doses to about 57 µM), without a hit: at the top dose activity change, negative = inhibition, actives largely listed as inhibitors; 0.72% of 360,000 active; further: potency means the concentration at half of the fitted maximal effect; on the % scale 0 is the no-effect control and ±100 the full control effect; nearly all actives have a fitted effect of over 55% in size
#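 qHTS (up to 57 uM final) was run with 24 h compound exposure of reporter cells at 37 °C. Each well was multiplexed: SteadyGlo luminescence measured ATXN2-luciferase expression after a fluorogenic Gly-Phe-AFC viability readout (25 uM final).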
# a7 integrin act = activates integrin-mediated alleviation for muscular dystrophy; alpha7betagal myoblasts, beta-gal FDG fluorescence, 48 h; Potency, µM (series often up to 38.3 µM), for inactives: at the top dose activation, usual class: activators; 0.064% of 350,000 active; AID 624291;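 further: potency means the concentration at half of the fitted maximal effect; 100% = response of the positive control SU9516; nearly all actives have a fitted effect of over 60% in size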
#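 alpha7betagal+/- myoblasts (passage 13, 250/well) treated 48 h at 37C with compounds at 1:260 dilution of DMSO stock. Lysed, then beta-galactosidase activity read as FDG fluorescence (ex 480/em 540) after 30 min, with pre-read for autofluorescence.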
# IL-1B inflam inh = inhibitors of inflammasome signaling (IL-1 beta secretion); THP-1 LPS/ATP IL-1B secretion, AlphaLISA, 16 h; active compounds read low; activity change, % at 57.5 µM; 4.7% of 360,000 active; in the data active means activity change below about -50%; inconclusive means mostly about -30% to -49%; further: on the % scale 0 is the no-effect control and ±100 the full control effect
#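 THP-1 cells pretreated 1 hr with compounds (up to 57.5 uM final), then stimulated with LPS (250 ng/mL final) plus ATP (1.25 mM final); secreted IL-1B measured by AlphaLISA after 16 hr, decreased signal indicating inhibition.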
# D3 antag = antagonists of human D3 dopamine receptor; max response, negative = inhibition, %; D3R cells, DiscoveRx beta-arrestin luminescence, antagonist mode; active compounds read low; 2.5% of 360,000 active; in the data active means max response below about -50%; inconclusive means no clear call, values can overlap the other calls; further: on the % scale 0 is the no-effect control and ±100 the full control effect
#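 Cells expressing the human receptor were seeded at 1500 cells/well, incubated overnight at 37 degrees C in 5% CO2, then exposed to library compounds with dopamine controls for 90 minutes at 37 degrees C before luminescent detection.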
# ATXN viability = viability counter-screen for ATXN expression inhibitors | S2 cells (HEK-293 line with an ATXN2-luciferase reporter) viability, CellTiter-Fluor protease fluorescence, 24 h | 0.49% of 400,000 active | Potency, µM (titrated, usually from 56.7 µM), actives largely listed as cytotoxic; further: potency means the concentration at half of the fitted maximal effect; nearly all actives have a fitted effect of over 40% in size
# Active calls of the source: *; i = inactive; ? = inconclusive; / = no result given; [ ] = dose if it differs, or a comment. Unless noted, the call rests on the fitted dose curve; in most records, active means well fitted curve in the direction sought with a large enough effect; inconclusive means small, poorly fitted or top-dose-only effect, or another doubt; inactive means no such curve, though single readings can be large; an effect the other way counts as inactive or inconclusive.
SMILES,D3 ag,ATXN2 expr inh,a7 integrin act,IL-1B inflam inh,D3 antag,ATXN viability
COC(=O)c1sccc1NC(=O)c1ccccc1[N+](=O)[O-],3,-9%,15%,29,-10,?
CCOC(=O)CN(C)Cc1cn[nH]c1-c1ccc2cc(OC)ccc2c1,0,-11%,13%,-64*,-6,i
CCOC(Cn1ccc(=O)[nH]c1=O)OCC,-1,/,-10%,0,0,i
Cc1ccccc1CN1CCC(n2nccc2NC(=O)c2cccnc2)CC1,-45,-7%,7%,0,?,i
Cc1[nH]c2ccccc2c1CC#N,4,4%,7%,18,23,i
CCCCCCCCNc1ncnc2ccccc12,8,?,-26%,-61*,14,i
COCC1CCN(C(=O)c2cc(COc3cccc4cnccc34)on2)CC1,3,?,-9%,-53*,15,?
O=C(c1ccc2oc(CCCc3ccccc3)nc2c1)N1CCCC1,-1,92%,-13%,-4,8,i
COc1cc(OC)cc(C(=O)NC2CCCN(Cc3ccc(Cl)cc3)C2)c1 (centres undefined),-16,/,14%,3,-6,?
CC(C)(CO)NC(=O)c1cnn(-c2nccc(-c3ccc4c(c3)OCO4)n2)c1C1CC1,/,/,/,/,/,i
Cc1ccc2nc(/C(C#N)=C\c3ccc([N+](=O)[O-])o3)[nH]c2c1,26,5.6µM*,-61%,-101*,-27,/
CCC1=NN(C(=O)c2ccc(Cl)cc2)C(O)(c2ccc(C)cc2)C1 (centres undefined),4,5%,19%,48,8,i
O=C(CCl)N(c1ccccc1)C1CCS(=O)(=O)C1 (centres undefined),13,?,-52%,-89*,8,/
CCC1CCCCN1CCCNC(=O)C1CCN(Cc2nc(-c3ccc(Cl)cc3)oc2C)CC1 (centres undefined),2,/,-81%,-90*,-22,?
COc1ccccc1-c1cc(C(F)(F)F)nc(S(=O)(=O)CCCC(=O)N2CCOCC2)n1,-8,?,0%,-118*,?,18µM*
CCCCCCCN1C(Nc2ccccc2)=NC[C@@H]1Cc1ccccc1,-31,?,-39%,-16,-23,?
CCCn1c(N)[n+](CC(=O)c2ccco2)c2ccccc21,3,-9%,33%,-59*,14,i
CCN1C(=O)[C@H]2[C@@H](c3ccc(-c4ccc(F)cc4)c(OC)c3)N[C@@](C)(C(=O)OC)[C@H]2C1=O,-12,-11%,-5%,-16,-51*,i
O=C(NCc1ccco1)c1sc(=S)n2c1[nH]c(=O)c1ccccc12,3,?,-11%[7.66 µM],-59*,19,?
O=[N+]([O-])c1ccc(N2CCN(S(=O)(=O)c3ccccc3)CC2)cc1NCC1CCCO1 (centres undefined),1,0%,-5%,22,-4,i
CCOc1cc(/C=N/O)ccc1OCc1ccc([N+](=O)[O-])cc1,-1,11%,0%,5,12,i
CN(C)CCCNc1nc2cc(-c3cccc(C(F)(F)F)c3)sc2c(=O)n1C,-16,20µM*,/,-66*,-1,32µM*
CCOc1ccc(NC(=O)CSc2ncc(-c3ccc(F)cc3)n2Cc2ccco2)cc1,1,-24%,2%,?,1,i
COc1cccc(C(NC(C)=O)c2ccc3cccnc3c2O)c1 (centres undefined),19,?,-15%,203,-16,?
COc1ccc(-n2c(Cc3cccn3C)nnc2SCC(=O)Nc2cccc(OC)c2)cc1,5,9%,4%,-5,4,i
SMILES,D3 ag,ATXN2 expr inh,a7 integrin act,IL-1B inflam inh,D3 antag,ATXN viability
COc1ccc(-c2nc(C)ncc2-c2ccccc2)c(O)c1,1,-5%,0%,6,-8,i
O=C(NCCN1CCC(n2c(=O)[nH]c3ccccc32)CC1)c1cccnc1Cl,-18,10%,/,?,-69*,i
c1csc(-c2nn3c(C4COc5ccccc5O4)nnc3s2)c1 (centres undefined),4,69%,-21%,3,-11,i
COc1cccc(/C=C2\SC(=S)N(CCCC(=O)N3CCCCC3CCO)C2=O)c1 (centres undefined),2,/,-34%,-70*,10,/
O=C(CCSCc1ccccc1F)NCc1ccc(F)cc1,-6,-1%,12%,18,5,?
CCOc1cccc2c1OC1(C)CC2NC(=O)N1c1cccc(C(=O)N2CCN(c3ccccn3)CC2)c1 (centres undefined),1,-9%,-5%,-66*,-3,i
COc1cccc(C(=O)Nc2nc(-c3ccc(S(=O)(=O)N4CCOCC4)cc3)cs2)c1,0,16µM*,5%,?,51,?
Cc1ccc(-c2noc(CCC(=O)NCCCN3CCN(c4ccc(F)cc4)CC3)n2)cc1,-21,?,-43%,-68*,0,?
CN(C)C(=O)c1cc(CNCc2ccc(C(F)(F)F)cc2)cc(NC(=O)c2ccccn2)c1,/,/,/,/,/,i
O=C(N/N=C/c1cccc2nccnc12)c1ccccc1O,-3,?,0%,248,-15,i
COc1ccc(C2=NS(=O)(=O)N(C)C(C(=O)NC3CCCCC3)=C2)cc1,-6,2%,17%,-11,-4,i
CN1CCN(CCCNC(=O)c2cc3c(=O)n(C)c4ccccc4c3s2)CC1,3,-15%,-60%,-81*,19,i
COc1cccc2c3c(c(C)nc12)CCN3c1ccccc1,2,?,6%,-93*,0,/
Cc1nc2c([nH]c3ccc(Br)cc32)s1,1,-15%,10%,0,-101*,i
O=C(COC(=O)c1ccc(Cl)nc1)NCCNC(=O)COC(=O)c1ccc(Cl)nc1,1,-3%,-31%,32,-16,i
Cc1cc(N2CCN(C(=O)Nc3ccc(F)cc3F)CC2)c2ccccc2n1,-11,-35%,2%,-14,-11,i
NS(=O)(=O)c1ccc(CNC(=O)c2ccc(Cl)c([N+](=O)[O-])c2)cc1,3,-28%,-16%,?,-9,i
Cc1c(NC(=O)CCSCCc2ccccn2)cccc1[N+](=O)[O-],6,1%,-4%,15,11,i
Cc1sc2ncnc(N3CCCCC3C)c2c1C (centres undefined),-1,-38%,-35%,48,8,i
COCCNCCCCSc1ccc(Cl)cc1,-1,/,-47%,-6,-59*,i
